HP1b binding inh – HTS for Inhibitors of HP1-beta Chromodomain Interactions with Methylated Histone Tails; Chromobox protein homolog 1 (Homo sapiens), P83916; AlphaScreen HP1-beta / biotin-H3K9me3 peptide binding; Potency, µM (doses to about 114 µM), inactives show top-dose activity change, negative = inhibition, actives largely listed as inhibitors; hit rate 0.56% among 390,000; AID 540317, 2011; note: nearly all actives have a fitted effect of over 70% in size
Target sequence (P83916 whole entry, looked up): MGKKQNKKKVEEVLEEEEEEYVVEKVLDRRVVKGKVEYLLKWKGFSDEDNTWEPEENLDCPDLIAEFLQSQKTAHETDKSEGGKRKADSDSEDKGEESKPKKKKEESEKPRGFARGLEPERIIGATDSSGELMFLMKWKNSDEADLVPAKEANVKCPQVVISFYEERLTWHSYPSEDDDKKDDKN
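HP1-beta protein (50 nM final) preincubated 30 min at room temperature with biotinylated H3(1-18)K9me3 peptide (50 nM) in PBS pH 7.4, 0.01% Tween-20, then compound added for 30 min. AlphaScreen streptavidin donor/nickel chelate acceptor beads (10 ug/mL final), 30 min dark, luminescence read.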
BAZ2B inh – qHTS Assay for Inhibitors of BAZ2B; Bromodomain adjacent to zinc finger domain protein 2B (Homo sapiens), Q9UIF8; AlphaScreen BAZ2B-H3K14Ac peptide displacement; Potency, µM (titrated, usually from 114 µM), inactives show at the top dose activity change, negative = inhibition, actives largely listed as inhibitors; hit rate 4.4% among 360,000; AID 504333, 2011; note: % is set by controls: 0 for no effect and ±100 for the full control effect; nearly all actives have a fitted effect of over 60% in size
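BAZ2B 50 nM plus b-H3(5-23)K14Ac 50 nM, PBS pH 7.4/0.01% Tween-20, 30 min RT; compound added (max 110 uM), 30 min RT; streptavidin donor/Ni-chelate acceptor beads 10 ug/mL final, 20 min dark; AlphaScreen read.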
Sfp PPTase inh – qHTS Assay for Inhibitors of Bacillus subtilis Sfp phosphopantetheinyl transferase (PPTase). Potency, µM, for the others: largest response in the series, negative = inhibition, usual class: inhibitors. hit rate 3.5% among 310,000. Biochemical Sfp PPTase activity, qHTS;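 note: the enzyme is Sfp with the accession as filed and its product quenches rhodamine fluorescence; 0% = enzyme reaction without inhibitor and -100% = no enzyme wells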
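Fluorescence-quenching assay: 15 nM Sfp-PPTase preincubated 15 min at room temperature with compound, then 5 uM rhodamine-CoA and 12.5 uM BHQ-2-labelled YbbR peptide added. Fluorescence (ex 525/em 598 nm) read at start and after 30 min; difference gives rate.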
JMJD2A Tudor – qHTS Assay for Inhibitors of JMJD2A-Tudor Domain; AlphaScreen JMJD2A-Tudor / H3K4me3 peptide binding; Potency, µM (top dose mostly 114 µM), inactives show at the highest dose activity change, negative = inhibition, actives largely listed as inhibitors; hit rate 4.4% among 390,000; AID 504339, 2011; note: % is set by controls: 0 for no effect and ±100 for the full control effect; nearly all actives have a fitted effect of over 50% in size
TDP1 block – qHTS Assay for Inhibitors of Tyrosyl-DNA Phosphodiesterase (TDP1) | recombinant TDP1, AlphaScreen DNA substrate cleavage | Potency, µM (top dose mostly 130 µM), inactives show at the highest dose activity change, negative = inhibition, usual class: inhibitors | hit rate 0.28% among 350,000 | AID 485290, 2010; note: % is set by controls: 0 for no effect and ±100 for the full control effect; nearly all actives have a fitted effect of over 40% in size
Target sequence (Q9NUW8 whole entry, looked up): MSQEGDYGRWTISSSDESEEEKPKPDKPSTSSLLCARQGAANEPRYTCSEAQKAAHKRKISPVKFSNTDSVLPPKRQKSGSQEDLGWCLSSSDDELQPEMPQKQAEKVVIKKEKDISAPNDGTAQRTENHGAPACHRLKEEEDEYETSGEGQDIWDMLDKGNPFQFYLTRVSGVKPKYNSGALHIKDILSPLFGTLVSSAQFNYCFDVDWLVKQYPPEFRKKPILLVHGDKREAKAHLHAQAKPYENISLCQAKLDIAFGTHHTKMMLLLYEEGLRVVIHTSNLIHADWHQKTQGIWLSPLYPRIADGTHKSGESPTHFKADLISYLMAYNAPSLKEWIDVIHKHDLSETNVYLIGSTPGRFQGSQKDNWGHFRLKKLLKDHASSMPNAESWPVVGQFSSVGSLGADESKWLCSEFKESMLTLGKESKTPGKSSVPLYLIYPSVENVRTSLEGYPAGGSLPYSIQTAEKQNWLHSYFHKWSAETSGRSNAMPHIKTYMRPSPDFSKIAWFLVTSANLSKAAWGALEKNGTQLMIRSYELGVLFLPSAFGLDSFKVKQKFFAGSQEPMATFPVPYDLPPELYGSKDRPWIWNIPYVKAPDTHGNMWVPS
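Tdp1 1 nM final; 15 min RT w/ cpd; substrate 15 nM, 5 min; beads 10 ug/ml, 10 min; AlphaScreen read. Neg ctrl: no enzyme.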
G9a block – qHTS Assay for Inhibitors of Histone Lysine Methyltransferase G9a; Potency, µM (series often up to 102 µM), without a hit: top-dose activity, negative = inhibition, actives largely listed as inhibitors; hit rate 8.8% among 350,000; G9a H3K9 monomethylation, AlphaScreen, 2 h; Histone-lysine N-methyltransferase EHMT2 (Homo sapiens), Q96KQ7; AID 504332, 2011; note: % is set by controls: 0 for no effect and ±100 for the full control effect; nearly all actives have a fitted effect of over 75% in size
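Readings reflect AlphaScreen signal from monomethyl-H3K9 antibody detection. HMT at 20 nM; substrate b-H3K9 500 nM; cofactor SAM 20 uM; 2 h RT reaction; compounds tested as titrations in qHTS with 15 min preincubation.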
Active calls of the source: *; ? = inconclusive; . = no result given; [ ] = dose if it differs, or a comment. In the library only some 12% were active in any assay of this set; here they are far more common. Calls come from the whole dose curve; as a rule, active = well fitted curve in the direction sought with a large enough effect; inconclusive = small, poorly fitted or top-dose-only effect, or another doubt; inactive = no such curve, though single readings can be large; an effect the other way counts as inactive or inconclusive. Potency is the fitted concentration of half-maximal effect.

SMILES	HP1b binding inh	BAZ2B inh	Sfp PPTase inh	JMJD2A Tudor	TDP1 block	G9a block
Cc1nc(N)sc1-c1csc(Nc2ncccn2)n1	?	?	-26.6%	?	89.1µM*	?
O=C(NC(=S)Nc1ccc2c(c1)OCCO2)c1ccccc1	?	44.7µM*	-8.1%	?	7.5%	39.8µM*
CCc1n[nH]c(=S)n1/N=C/c1cc(Br)c(OC)cc1OC	20.1%	-5.0%	-18.9%	?	5.3%	2.51µM*
O=C1C(=C(c2ccccc2)c2ccccc2)Nc2ccccc21	15.8µM*	11.2µM*	3.4%	28.2µM*	12.9%	-146.8%[59 µM]
Cc1ccc(S(=O)(=O)Oc2ccc(/C=C3\C(=N)N4N=C(S(C)(=O)=O)SC4=NC3=O)cc2)cc1	-9.1%[57 µM]	50.1µM*	-18.9%	35.5µM*	0.0%	12.6µM*
O=C(Nc1cccc2cccnc12)c1ccccc1[N+](=O)[O-]	20.5%	1.6%[57.1 µM]	.	-10.7%	1.1%	-35.4%[59 µM]
CCCOC(=O)Nc1ccc(N2CCCCC2)cc1	-29.9%	70.8µM*	-17.1%	?	9.2%	8.91µM*
O=C(NCC(c1cccnc1)N1CCOCC1)C(=O)Nc1ccc(Cl)cc1 (stereo not given)	21.2%	-14.3%	.	-3.0%	-1.3%	-4.4%[59 µM]
C=CCC1C=C(Cc2ccccc2)CC(CC=C)N1 (stereo not given)	25.2%	-10.5%	0.8%	-17.9%	7.0%	-48.8%
COc1ccc(C2C3C=CCC(c4cccc(/C=C/c5ccccc5)c4)C3C(=O)N2Cc2ccccc2)cc1Cl (stereo not given)	32.7%	.	-5.7%	-13.1%	12.1%	.
Cc1n[nH]c(=O)nc1NCCc1ccccc1	16.1%	-4.5%	0.2%	21.1%	2.0%	89.1µM*
CCCC1NC(C(=O)O)Cc2c1[nH]c1ccccc21 (stereo not given)	-4.1%	-4.4%	-17.3%	15.8µM*	-10.7%	.
COc1ccc2[nH]c3c(c2c1)CCN1C(=O)C(CC(=O)NC(C)(C)C)C[C@H](C(=O)N2CCCCC2)[C@@]31C (stereo not given in full)	5.8%	.	.	-5.5%	1.1%[56.1 µM]	.
Cc1cc(C)c2c(=O)n(CC(=O)N3CCC(Cc4ccccc4)CC3)sc2n1	.	1.0%	7.94µM*	.	5.3%	1.58µM*
COc1cccc(Nc2ncc3ncc(=O)n(CCC#N)c3n2)c1	.	.	12.4%	.	.	-1.6%[0.501 µM]
Nc1ccc(OCc2ccccc2)cc1	-14.6%	?	11.7%	?	0.0%	11.2µM*
Cc1ccc(SCC(=O)NNC(=O)c2cncc(Br)c2)cc1	42.7%	.	.	-4.8%	0.3%	.
Cc1nnc(SCC(=O)NNC(=O)COc2ccc(Br)cc2)n1C	35.4%	-6.2%	.	-15.3%	-1.3%	-1.7%[12.7 µM]
O=C(O)Cc1sc(NCCc2ccccc2)nc1-c1ccc(F)cc1	2.9%	-17.6%	-6.1%	-31.8%	12.3%	?
CN(C)c1ccc(CN(Cc2ccco2)C(=O)c2ccc(C(C)(C)C)cc2)cc1	?	11.2µM*	.	12.6µM*	9.8%	11.2µM*
CN(C)S(=O)(=O)c1ccc(C(=O)NCCN2C(=O)S/C(=C\c3cccnc3)C2=O)cc1	48.3%	-22.6%	39.8µM*	3.8%	0.0%	-22.7%[59 µM]
Cc1ccc(CN2C(=O)C(O)(c3c[nH]c4ccccc34)c3cc(Cl)ccc32)cc1 (stereo not given)	15.1%	-38.5%	.	?	5.8%	-35.1%[59 µM]
COc1ccc(-c2n[nH]c(=S)n2/N=C/C=C\c2ccccc2OC)cc1	28.4%	-27.0%	-20.0%	89.1µM*	-0.6%	?
CC1SC(=NC(=O)c2ccco2)NC1=O (stereo not given)	-5.3%	5.3%	-8.0%	?	-4.7%	50.1µM*
O=S(=O)(Nc1ccc(-c2ccc3nncn3n2)cc1)c1cc(F)ccc1F	27.9%	-2.0%	.	-19.2%	-4.4%	-11.0%
SMILES	HP1b binding inh	BAZ2B inh	Sfp PPTase inh	JMJD2A Tudor	TDP1 block	G9a block
O=C(NCCc1ccccc1)C1CCCN1S(=O)(=O)c1cccc2nsnc12 (stereo not given)	29.9%	-4.9%	8.2%	-2.4%	4.4%	-0.7%
COc1ccc(N2CCN(C(=O)C3CCN(c4nc5ccc(C)cc5[nH]4)CC3)CC2)cc1	9.3%[57 µM]	-31.4%	.	-25.6%	5.4%	?
CNc1c(NC(=O)C2CCC(C)CC2)c(=O)oc2ccccc12 (stereo not given)	46.4%	8.5%	?	-31.5%	79.4µM*	10.3%
CC(=O)OCCN(C)c1cc(SC(C)C)c2nonc2c1[N+](=O)[O-]	-0.8%	?	-27.2%	?	0.0%	50.1µM*
O=C(Nc1ccc(OC(F)(F)F)cc1)C1CCCN(C(=O)c2ccc(Cl)cc2)C1 (stereo not given)	39.0%	2.9%	.	-11.4%	1.4%	11.3%[12.7 µM]
CCCNC(=O)CN1C(=O)c2c(c3ccccc3n2C)C1c1ccc(OC)cc1 (stereo not given)	22.3%	-28.2%	.	-21.4%	2.8%	?
O=[N+]([O-])c1c(NCCO)cc(N2CCCCC2)c2nonc12	22.9%	-10.3%	12.3%	-2.4%	-3.0%	-2.7%
C=CCOc1ccc(C2/C(=C(/O)c3ccc4c(c3)CC(C)O4)C(=O)C(=O)N2CCCN2CCOCC2)cc1 (stereo not given)	2.1%	-29.5%	-3.1%	?	7.1%[56.1 µM]	44.7µM*
Cc1ccc2nc(Cl)c3cc(C(=O)NCCCN(C)Cc4ccccc4)sc3c2c1	-10.0%	22.4µM*	.	?	1.3%	?
O=C1CN(C(=O)c2ccccc2)c2ccccc2N1	18.0%	4.8%	-3.0%	-2.5%	3.3%	6.2%[59 µM]
O=C(COC(=O)c1cncc(Br)c1)NCCC1=CCCCC1	38.8%	-6.1%	-12.6%	6.3%	4.1%	50.1µM*
Cc1ccc(SCC(=O)OCC(=O)N2CCN(C(=O)c3ccco3)CC2)c(C)c1	7.8%	0.8%	.	-13.0%	.	-2.8%[2.33 µM]
COc1ccc(C(=O)Nc2nnc(CC(=O)N/N=C/c3ccc(O)cc3O)s2)cc1	.	-5.0%	-1.2%	.	.	-2.3%
COc1cc(OC)c(/C=N/n2c(C3CCCCC3)n[nH]c2=S)c(OC)c1	-0.4%	-18.2%	-8.6%	3.98µM*	.	1.26µM*
S=c1[nH]nc(CSc2nc3ccccc3s2)n1C1CCCCC1	-20.2%	?	-15.9%	?	6.8%	10µM*

From PubChem
